# What was measured:
# Assay in all cases: DAPPL (digital affinity profiling via proximity ligation, sequencing); 10 mM Tris-HCl pH 7.5, 50 mM NaCl, 1 mM DTT, 4% glycerol, room temperature, 30 min; GST-TFs on glutathione beads, 16-mer random dsDNA library, 0.1% formaldehyde crosslink after washing; high values mean tight binding
# FLI1 = target: T1, FLI1 (Homo sapiens, UniProt Q01543 1-452); details: protein: recombinant; tags: N-terminal GST; dsDNA, one strand shown
# T1 sequence: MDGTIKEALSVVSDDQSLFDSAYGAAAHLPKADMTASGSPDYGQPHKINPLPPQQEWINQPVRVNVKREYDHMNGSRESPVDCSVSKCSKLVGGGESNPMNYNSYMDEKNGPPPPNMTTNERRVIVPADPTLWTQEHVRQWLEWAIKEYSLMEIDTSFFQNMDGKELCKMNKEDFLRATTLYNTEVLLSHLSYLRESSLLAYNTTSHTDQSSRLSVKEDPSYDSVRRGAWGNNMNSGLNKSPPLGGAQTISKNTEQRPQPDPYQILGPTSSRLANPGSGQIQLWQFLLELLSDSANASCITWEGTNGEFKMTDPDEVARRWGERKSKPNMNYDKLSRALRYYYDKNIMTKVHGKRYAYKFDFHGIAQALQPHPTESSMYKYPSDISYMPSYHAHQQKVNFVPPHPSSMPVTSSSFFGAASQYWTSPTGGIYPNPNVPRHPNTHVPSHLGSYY
# In short: (§1)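 The binding signal reported is, for every hexamer, its read frequency for a factor over its read frequency for the tag-only sample. Reads came from pools of yeast-expressed, GST-fused human transcription factors on glutathione beads, barcoded with DNA and mixed with that sample, which were incubated with 200 nmole of a random double-stranded 16-mer DNA library in Tris/NaCl/DTT/glycerol buffer at room temperature for 30 min. After washing, the pools were crosslinked with 0.1% formaldehyde, proximity-ligated with BsaI/T4 ligase for 1 h at 37 °C, PCR-amplified and sequenced on an Illumina NextSeq500.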
# ELK1 = target: T2, ELK1 (Homo sapiens, UniProt P19419 1-428); details: protein: recombinant; tags: N-terminal GST; dsDNA, one strand shown
# T2 sequence: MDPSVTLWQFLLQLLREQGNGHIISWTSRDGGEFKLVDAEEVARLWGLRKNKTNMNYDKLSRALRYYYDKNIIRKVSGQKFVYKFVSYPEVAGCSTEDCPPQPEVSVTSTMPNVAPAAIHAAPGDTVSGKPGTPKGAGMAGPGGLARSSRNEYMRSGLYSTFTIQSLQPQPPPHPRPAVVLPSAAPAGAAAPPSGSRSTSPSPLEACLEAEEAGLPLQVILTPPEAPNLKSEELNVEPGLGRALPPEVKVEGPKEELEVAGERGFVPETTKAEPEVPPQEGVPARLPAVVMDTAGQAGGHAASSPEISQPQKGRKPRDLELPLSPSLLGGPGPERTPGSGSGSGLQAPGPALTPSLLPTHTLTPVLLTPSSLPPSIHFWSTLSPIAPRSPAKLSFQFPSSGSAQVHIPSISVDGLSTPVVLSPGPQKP
# In short: as §1
# GABPA = target: T3, GABPA (Homo sapiens, UniProt Q06546 1-454); details: protein: recombinant; tags: N-terminal GST; dsDNA, one strand shown
# T3 sequence: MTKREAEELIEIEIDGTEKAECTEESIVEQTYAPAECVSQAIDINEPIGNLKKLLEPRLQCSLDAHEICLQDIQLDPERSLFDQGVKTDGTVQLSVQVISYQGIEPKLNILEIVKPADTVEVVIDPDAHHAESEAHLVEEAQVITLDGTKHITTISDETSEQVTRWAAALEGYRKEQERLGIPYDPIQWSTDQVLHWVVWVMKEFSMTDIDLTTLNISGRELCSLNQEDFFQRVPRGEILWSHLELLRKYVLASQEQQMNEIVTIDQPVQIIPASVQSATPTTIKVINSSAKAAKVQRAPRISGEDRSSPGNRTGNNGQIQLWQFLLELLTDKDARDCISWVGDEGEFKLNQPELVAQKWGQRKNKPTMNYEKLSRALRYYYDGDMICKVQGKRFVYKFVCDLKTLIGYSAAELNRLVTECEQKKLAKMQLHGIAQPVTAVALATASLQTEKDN
# In short: as §1
# ERG = target: T4, ERG (Homo sapiens, UniProt P11308 1-479); details: protein: recombinant; tags: N-terminal GST; dsDNA, one strand shown
# T4 sequence: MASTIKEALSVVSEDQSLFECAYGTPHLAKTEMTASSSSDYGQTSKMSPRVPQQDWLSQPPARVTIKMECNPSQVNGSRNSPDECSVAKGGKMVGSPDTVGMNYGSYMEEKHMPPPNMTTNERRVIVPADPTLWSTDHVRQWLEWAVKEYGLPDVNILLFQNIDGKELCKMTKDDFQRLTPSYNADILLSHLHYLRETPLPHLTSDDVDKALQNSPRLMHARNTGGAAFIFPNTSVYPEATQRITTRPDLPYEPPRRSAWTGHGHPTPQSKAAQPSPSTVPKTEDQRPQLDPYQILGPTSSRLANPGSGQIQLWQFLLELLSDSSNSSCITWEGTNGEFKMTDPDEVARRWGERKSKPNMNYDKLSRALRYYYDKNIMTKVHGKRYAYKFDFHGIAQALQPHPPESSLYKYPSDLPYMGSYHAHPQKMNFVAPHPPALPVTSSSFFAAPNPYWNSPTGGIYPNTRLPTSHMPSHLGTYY
# In short: as §1
# ELF1 = ELF1 (Homo sapiens, UniProt P32519 1-619); details: protein: recombinant; tags: N-terminal GST; dsDNA, one strand shown
# Sequence of ELF1 (P32519 whole entry): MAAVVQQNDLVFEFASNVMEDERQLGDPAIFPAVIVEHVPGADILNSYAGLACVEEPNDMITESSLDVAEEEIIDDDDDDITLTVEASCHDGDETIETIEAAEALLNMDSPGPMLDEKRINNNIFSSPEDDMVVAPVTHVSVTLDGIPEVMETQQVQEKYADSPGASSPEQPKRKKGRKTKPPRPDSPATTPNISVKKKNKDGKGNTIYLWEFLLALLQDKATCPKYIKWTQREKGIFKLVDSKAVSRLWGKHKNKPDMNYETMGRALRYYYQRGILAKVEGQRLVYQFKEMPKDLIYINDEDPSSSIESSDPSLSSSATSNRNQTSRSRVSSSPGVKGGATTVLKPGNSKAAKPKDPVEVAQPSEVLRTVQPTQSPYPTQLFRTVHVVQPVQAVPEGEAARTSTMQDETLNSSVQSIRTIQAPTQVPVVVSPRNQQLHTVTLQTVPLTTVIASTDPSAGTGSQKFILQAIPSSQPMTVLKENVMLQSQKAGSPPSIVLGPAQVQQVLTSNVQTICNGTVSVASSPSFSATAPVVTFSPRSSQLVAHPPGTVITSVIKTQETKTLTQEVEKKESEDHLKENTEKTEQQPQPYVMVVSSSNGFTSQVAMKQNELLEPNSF
# In short: as §1
# EHF = target: T5, EHF (Homo sapiens, UniProt Q9NZC4 1-300); details: protein: recombinant; tags: N-terminal GST; dsDNA, one strand shown
# T5 sequence: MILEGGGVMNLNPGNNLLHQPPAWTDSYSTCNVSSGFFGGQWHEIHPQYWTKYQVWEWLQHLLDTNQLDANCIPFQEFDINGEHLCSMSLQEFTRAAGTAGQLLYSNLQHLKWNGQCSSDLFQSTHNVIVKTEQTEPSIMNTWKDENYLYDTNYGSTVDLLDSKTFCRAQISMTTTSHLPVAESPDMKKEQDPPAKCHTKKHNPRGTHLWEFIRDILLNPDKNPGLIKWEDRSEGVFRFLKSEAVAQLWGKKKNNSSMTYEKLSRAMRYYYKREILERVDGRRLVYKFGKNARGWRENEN
# In short: as §1
# SPI1 = SPI1 (Homo sapiens, UniProt P17947 1-270); details: protein: recombinant; tags: N-terminal GST; dsDNA, one strand shown
# In short: as §1
# SPIB = SPIB (Homo sapiens, UniProt Q01892 1-262); details: protein: recombinant; tags: N-terminal GST; dsDNA, one strand shown
# Sequence of SPIB (Q01892 whole entry): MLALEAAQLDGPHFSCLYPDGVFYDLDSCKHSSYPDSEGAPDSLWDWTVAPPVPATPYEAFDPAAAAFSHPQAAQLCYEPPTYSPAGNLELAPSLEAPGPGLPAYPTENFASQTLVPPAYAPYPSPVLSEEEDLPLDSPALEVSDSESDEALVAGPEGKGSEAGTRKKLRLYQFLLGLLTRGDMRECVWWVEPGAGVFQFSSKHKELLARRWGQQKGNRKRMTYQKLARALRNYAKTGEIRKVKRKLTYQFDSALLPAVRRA
# In short: as §1
# ELK3 = target: T6, ELK3 (Homo sapiens, UniProt P41970 1-407); details: protein: recombinant; tags: N-terminal GST; dsDNA, one strand shown
# T6 sequence: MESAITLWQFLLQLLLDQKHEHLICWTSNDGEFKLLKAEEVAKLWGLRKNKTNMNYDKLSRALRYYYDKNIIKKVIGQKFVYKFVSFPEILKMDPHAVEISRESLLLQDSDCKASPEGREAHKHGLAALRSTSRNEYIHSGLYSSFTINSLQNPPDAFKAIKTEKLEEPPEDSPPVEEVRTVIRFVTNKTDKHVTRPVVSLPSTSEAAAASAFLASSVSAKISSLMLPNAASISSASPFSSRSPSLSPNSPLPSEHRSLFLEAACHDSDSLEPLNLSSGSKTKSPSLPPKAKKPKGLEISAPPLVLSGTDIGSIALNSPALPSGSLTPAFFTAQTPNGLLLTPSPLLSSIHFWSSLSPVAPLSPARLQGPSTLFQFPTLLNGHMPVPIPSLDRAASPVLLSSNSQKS
# In short: as §1
# FEV = target: T7, FEV (Homo sapiens, UniProt Q99581 1-238); details: protein: recombinant; tags: N-terminal GST; dsDNA, one strand shown
# T7 sequence: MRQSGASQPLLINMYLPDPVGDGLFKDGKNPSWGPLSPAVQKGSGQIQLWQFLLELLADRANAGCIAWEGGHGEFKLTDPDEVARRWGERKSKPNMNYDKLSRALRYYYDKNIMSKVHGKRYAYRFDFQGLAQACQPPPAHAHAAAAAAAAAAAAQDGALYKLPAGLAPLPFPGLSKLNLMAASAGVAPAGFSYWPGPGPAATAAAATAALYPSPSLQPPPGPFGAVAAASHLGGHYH
# In short: as §1
# ETV5 = ETV5 (Homo sapiens, UniProt P41161 1-510); details: protein: recombinant; tags: N-terminal GST; dsDNA, one strand shown
# Sequence of ETV5 (P41161 whole entry): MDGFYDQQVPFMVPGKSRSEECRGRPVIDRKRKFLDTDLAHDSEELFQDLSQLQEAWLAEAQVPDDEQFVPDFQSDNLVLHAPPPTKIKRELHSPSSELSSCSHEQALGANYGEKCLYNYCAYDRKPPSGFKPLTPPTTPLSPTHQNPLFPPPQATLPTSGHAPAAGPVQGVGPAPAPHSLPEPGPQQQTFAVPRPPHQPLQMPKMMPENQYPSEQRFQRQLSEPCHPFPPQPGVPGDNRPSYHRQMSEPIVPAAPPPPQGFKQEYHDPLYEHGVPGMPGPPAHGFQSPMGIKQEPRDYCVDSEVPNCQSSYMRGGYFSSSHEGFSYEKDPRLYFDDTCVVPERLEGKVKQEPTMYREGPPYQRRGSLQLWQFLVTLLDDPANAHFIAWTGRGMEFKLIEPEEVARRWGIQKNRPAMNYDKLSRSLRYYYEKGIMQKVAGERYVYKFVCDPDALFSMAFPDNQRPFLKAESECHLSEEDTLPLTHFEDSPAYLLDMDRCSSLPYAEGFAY
# In short: as §1
# HSF1 = HSF1 (Homo sapiens, UniProt Q00613 1-529); details: protein: recombinant; tags: N-terminal GST; chain copies: 3; dsDNA, one strand shown
# Sequence of HSF1 (Q00613 whole entry): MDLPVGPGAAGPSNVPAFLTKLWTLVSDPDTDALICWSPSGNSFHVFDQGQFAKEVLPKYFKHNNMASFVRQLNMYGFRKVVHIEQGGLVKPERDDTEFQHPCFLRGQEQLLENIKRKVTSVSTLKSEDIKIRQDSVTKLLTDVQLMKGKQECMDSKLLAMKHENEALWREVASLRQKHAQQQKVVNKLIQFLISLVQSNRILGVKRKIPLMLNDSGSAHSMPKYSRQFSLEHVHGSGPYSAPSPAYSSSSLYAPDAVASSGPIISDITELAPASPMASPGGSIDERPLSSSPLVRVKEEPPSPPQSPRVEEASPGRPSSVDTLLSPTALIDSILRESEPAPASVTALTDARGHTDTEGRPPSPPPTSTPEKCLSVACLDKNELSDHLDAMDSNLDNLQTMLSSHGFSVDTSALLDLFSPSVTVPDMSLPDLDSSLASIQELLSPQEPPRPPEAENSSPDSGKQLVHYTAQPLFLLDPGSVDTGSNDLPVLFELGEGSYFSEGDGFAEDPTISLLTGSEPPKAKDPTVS
# In short: as §1
# SPIC = target: T8, SPIC (Homo sapiens, UniProt Q8N5J4 1-248); details: protein: recombinant; tags: N-terminal GST; dsDNA, one strand shown
# T8 sequence: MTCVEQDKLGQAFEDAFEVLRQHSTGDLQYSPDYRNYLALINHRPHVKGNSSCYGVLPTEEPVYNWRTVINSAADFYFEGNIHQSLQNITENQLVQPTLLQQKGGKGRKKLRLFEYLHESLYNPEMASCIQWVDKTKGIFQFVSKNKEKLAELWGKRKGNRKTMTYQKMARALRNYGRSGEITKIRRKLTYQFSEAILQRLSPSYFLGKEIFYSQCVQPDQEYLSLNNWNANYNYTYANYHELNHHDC
# In short: as §1
# ELF4 = ELF4 (Homo sapiens, UniProt Q99607 1-663); details: protein: recombinant; tags: N-terminal GST; dsDNA, one strand shown
# Sequence of ELF4 (Q99607 whole entry): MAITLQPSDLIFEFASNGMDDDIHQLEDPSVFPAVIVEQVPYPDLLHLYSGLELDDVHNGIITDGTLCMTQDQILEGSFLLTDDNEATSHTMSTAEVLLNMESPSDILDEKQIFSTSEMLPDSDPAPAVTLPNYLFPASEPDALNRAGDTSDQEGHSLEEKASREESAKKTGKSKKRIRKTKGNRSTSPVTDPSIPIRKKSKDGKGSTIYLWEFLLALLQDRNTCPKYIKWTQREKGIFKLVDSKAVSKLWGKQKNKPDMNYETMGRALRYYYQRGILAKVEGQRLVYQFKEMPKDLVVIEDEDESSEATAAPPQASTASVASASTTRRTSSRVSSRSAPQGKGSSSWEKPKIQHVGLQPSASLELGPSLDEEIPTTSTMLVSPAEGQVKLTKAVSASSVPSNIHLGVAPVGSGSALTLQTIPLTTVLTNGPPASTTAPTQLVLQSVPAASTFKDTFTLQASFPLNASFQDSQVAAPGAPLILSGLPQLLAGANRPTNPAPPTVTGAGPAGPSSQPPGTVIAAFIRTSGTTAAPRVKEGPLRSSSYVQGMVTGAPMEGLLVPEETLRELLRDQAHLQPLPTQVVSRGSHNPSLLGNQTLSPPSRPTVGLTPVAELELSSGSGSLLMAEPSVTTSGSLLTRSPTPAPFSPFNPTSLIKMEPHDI
# In short: as §1
# ELK4 = target: T9, ELK4 (Homo sapiens, UniProt P28324-2 1-405); details: protein: recombinant; tags: N-terminal GST; dsDNA, one strand shown
# T9 sequence: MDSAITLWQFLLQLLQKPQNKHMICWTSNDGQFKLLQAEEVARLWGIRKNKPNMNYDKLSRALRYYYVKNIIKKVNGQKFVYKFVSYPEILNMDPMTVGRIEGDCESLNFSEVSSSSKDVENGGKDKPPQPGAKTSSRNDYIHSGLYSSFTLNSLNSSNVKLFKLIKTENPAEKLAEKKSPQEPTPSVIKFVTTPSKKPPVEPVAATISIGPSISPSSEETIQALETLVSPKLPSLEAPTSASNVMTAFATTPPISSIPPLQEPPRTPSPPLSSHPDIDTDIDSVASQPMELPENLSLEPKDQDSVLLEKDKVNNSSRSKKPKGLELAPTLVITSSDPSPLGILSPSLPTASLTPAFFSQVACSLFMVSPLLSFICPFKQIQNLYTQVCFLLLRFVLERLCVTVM
# In short: as §1
# ETV2 = target: T10, ETV2 (Homo sapiens, UniProt O00321 1-342); details: protein: recombinant; tags: N-terminal GST; dsDNA, one strand shown
# T10 sequence: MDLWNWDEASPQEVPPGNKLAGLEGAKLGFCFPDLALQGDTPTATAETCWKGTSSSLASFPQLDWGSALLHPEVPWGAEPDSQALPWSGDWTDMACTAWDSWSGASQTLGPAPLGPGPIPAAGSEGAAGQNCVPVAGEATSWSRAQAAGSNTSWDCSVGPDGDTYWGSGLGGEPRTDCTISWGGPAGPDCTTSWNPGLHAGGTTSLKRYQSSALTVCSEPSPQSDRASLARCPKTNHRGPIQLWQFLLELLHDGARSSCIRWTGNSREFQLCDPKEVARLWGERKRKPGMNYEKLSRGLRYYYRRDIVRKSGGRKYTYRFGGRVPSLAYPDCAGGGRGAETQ
# In short: as §1
# ELF3 = target: T11, ELF3 (Homo sapiens, UniProt P78545 1-371); details: protein: recombinant; tags: N-terminal GST; dsDNA, one strand shown
# T11 sequence: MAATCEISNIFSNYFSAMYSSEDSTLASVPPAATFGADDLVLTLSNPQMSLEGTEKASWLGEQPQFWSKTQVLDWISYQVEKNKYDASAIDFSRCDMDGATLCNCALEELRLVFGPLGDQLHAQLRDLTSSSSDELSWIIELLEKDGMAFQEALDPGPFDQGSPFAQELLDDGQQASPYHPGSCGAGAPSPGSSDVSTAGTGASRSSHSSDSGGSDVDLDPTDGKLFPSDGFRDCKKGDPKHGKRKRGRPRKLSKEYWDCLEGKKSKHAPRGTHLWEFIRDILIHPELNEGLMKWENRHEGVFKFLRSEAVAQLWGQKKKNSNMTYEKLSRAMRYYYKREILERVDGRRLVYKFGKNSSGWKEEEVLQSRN
# In short: as §1
# CRX = CRX (Homo sapiens, UniProt O43186 1-299); details: protein: recombinant; tags: N-terminal GST; dsDNA, one strand shown
# Sequence of CRX (O43186 whole entry): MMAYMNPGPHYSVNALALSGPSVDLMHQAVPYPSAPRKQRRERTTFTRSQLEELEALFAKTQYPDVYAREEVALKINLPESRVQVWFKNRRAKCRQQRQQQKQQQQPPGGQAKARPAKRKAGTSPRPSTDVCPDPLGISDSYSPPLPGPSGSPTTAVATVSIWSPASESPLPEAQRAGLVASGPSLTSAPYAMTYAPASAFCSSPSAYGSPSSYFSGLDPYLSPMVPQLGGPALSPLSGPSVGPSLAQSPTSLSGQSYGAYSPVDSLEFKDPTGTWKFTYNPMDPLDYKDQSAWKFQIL
# In short: as §1
# ETV1 = ETV1 (Homo sapiens, UniProt P50549 1-477); details: protein: recombinant; tags: N-terminal GST; dsDNA, one strand shown
# Sequence of ETV1 (P50549 whole entry): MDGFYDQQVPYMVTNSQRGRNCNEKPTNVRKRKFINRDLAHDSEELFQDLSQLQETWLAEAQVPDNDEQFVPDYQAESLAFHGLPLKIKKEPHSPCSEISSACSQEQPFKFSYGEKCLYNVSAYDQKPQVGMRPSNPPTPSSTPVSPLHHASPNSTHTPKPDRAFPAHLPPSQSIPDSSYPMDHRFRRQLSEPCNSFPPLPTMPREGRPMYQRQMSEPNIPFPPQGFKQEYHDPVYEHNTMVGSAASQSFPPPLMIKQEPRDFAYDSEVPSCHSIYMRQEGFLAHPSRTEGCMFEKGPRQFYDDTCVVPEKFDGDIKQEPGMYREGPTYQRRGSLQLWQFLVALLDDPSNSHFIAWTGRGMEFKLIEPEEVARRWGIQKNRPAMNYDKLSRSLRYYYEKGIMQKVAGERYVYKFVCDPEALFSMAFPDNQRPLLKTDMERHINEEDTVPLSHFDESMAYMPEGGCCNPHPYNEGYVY
# In short: as §1
sequence,measurement,setting,value
CCATCT,binding signal,FLI1,"1.3 fold enrichment (6-mer frequency, TF over GST control)"
same,binding signal,ELK1,"1.44 fold enrichment (6-mer frequency, TF over GST control)"
same,binding signal,GABPA,"1.32 fold enrichment (6-mer frequency, TF over GST control)"
same,binding signal,ERG,"1.26 fold enrichment (6-mer frequency, TF over GST control)"
same,binding signal,ELF1,"1.38 fold enrichment (6-mer frequency, TF over GST control)"
same,binding signal,EHF,"1.33 fold enrichment (6-mer frequency, TF over GST control)"
same,binding signal,SPI1,"1.21 fold enrichment (6-mer frequency, TF over GST control)"
same,binding signal,SPIB,"1.28 fold enrichment (6-mer frequency, TF over GST control)"
same,binding signal,ELK3,"1.28 fold enrichment (6-mer frequency, TF over GST control)"
same,binding signal,FEV,"1.27 fold enrichment (6-mer frequency, TF over GST control)"
same,binding signal,ETV5,"1.29 fold enrichment (6-mer frequency, TF over GST control)"
same,binding signal,HSF1,"1.31 fold enrichment (6-mer frequency, TF over GST control)"
same,binding signal,SPIC,"1.35 fold enrichment (6-mer frequency, TF over GST control)"
same,binding signal,ELF4,"1.25 fold enrichment (6-mer frequency, TF over GST control)"
same,binding signal,ELK4,"1.4 fold enrichment (6-mer frequency, TF over GST control)"
same,binding signal,ETV2,"1.39 fold enrichment (6-mer frequency, TF over GST control)"
same,binding signal,ELF3,"1.34 fold enrichment (6-mer frequency, TF over GST control)"
same,binding signal,CRX,"1.28 fold enrichment (6-mer frequency, TF over GST control)"
same,binding signal,ETV1,"1.34 fold enrichment (6-mer frequency, TF over GST control)"

# Reference: publication PMC7862700, “An all-to-all approach to the identification of sequence-specific readers for epigenetic DNA modifications on cytosine”
